Structures can show the parent of a compound that is named as a salt. In all, about 1,700 compounds went through this assay and about 15 (0.9%) showed activity. The sample as a whole holds a higher share of actives than the screen did. Unmarked numbers belong to inactive results.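 Rule for the calls: active = infection cut by 80% or more with cell growth above 90% in both runs; inactive = the rest.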
Each compound was assayed on HSV-1 strain 17 YFP-ICP4 in A549 (assay: HSV-1 infection relative to DMSO (ICP4-YFP per H2B-RFP signal); higher = more viral infection (less antiviral activity), active = hit call of the paper). Details: 10 µM; 48 h; MOI: 0.1.
Experimental: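 Selleck FDA-approved library (L1300) screened in duplicate at 10 µM on A549 H2B-mRuby cells in 384-well plates, infected with HSV-1 strain 17 YFP-ICP4 at MOI 0.1 one hour before drug addition. Imaged after 2 days at 37°C. Cell growth (H2B-RFP) and infection (ICP4-YFP) are expressed as % of DMSO-treated wells. Hits: growth >90% and infection <20% of DMSO.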
Work on CO/N=C(\C(=O)N[C@@H]1C(=O)N2C(C(=O)[O-])=C(C[N+]3(C)CCCC3)CS[C@H]12)c1csc(N)n1 [Cefepime Dihydrochloride Monohydrate] yielded an HSV-1 infection of 98%.
CCCc1nc(C(C)(C)O)c(C(=O)O)n1Cc1ccc(-c2ccccc2-c2nnn[nH]2)cc1 [Olmesartan] gave an HSV-1 infection of 114%.
Work on C[C@H](Nc1ncnc2nc[nH]c12)c1cc2cccc(Cl)c2c(=O)n1-c1ccccc1 [Duvelisib (IPI-145, INK1197)] yielded an HSV-1 infection of 69.2%.
In the case of CSCC[C@H](NC(=O)[C@H](CC(C)C)NC(=O)[C@H](Cc1c[nH]c2ccccc12)NC(=O)[C@H](CCC(N)=O)NC(=O)[C@@H](NC(=O)[C@H](Cc1ccccc1)NC(=O)[C@H](CC(=O)O)NC(=O)[C@H](CCC(N)=O)NC(=O)[C@H](C)NC(=O)[C@H](CCCNC(=N)N)NC(=O)[C@H](CCCNC(=N)N)NC(=O)[C@H](CO)NC(=O)[C@H](CC(=O)O)NC(=O)[C@H](CC(C)C)NC(=O)[C@H](Cc1ccc(O)cc1)NC(=O)[C@H](CCCCN)NC(=O)[C@H](CO)NC(=O)[C@H](Cc1ccc(O)cc1)NC(=O)[C@H](CC(=O)O)NC(=O)[C@H](CO)NC(=O)[C@@H](NC(=O)[C@H](Cc1ccccc1)NC(=O)[C@@H](NC(=O)CNC(=O)[C@H](CCC(N)=O)NC(=O)[C@H](CO)NC(=O)[C@@H](N)Cc1cnc[nH]1)[C@@H](C)O)[C@@H](C)O)C(C)C)C(=O)N[C@@H](CC(N)=O)C(=O)N[C@H](C(=O)O)[C@@H](C)O [Glucagon HCl], the HSV-1 infection is reported as 99.3%.
COc1cc(CNC(=O)CCCCC=CC(C)C)ccc1O [Capsaicin(Vanilloid)] was tested, and the HSV-1 infection was 86.2%.
CC1(C)CCC(CN2CCN(c3ccc(C(=O)NS(=O)(=O)c4ccc(NCC5CCOCC5)c([N+](=O)[O-])c4)c(Oc4cnc5[nH]ccc5c4)c3)CC2)=C(c2ccc(Cl)cc2)C1 [Venetoclax (ABT-199, GDC-0199)] was tested, and the HSV-1 infection was 96%.
With CC(O)c1ccc(S(=O)(=O)NC(=O)NC2CCCCC2)cc1 (configuration not stated) [Hydroxyhexamide] the HSV-1 infection was 94.9%.
Compound COc1ccc2c(O[C@@H]3C[C@H]4C(=O)N[C@]5(C(=O)NS(=O)(=O)C6CC6)C[C@H]5/C=C\CCCCN(C)C(=O)[C@@H]4C3)cc(-c3nc(C(C)C)cs3)nc2c1C [Simeprevir] has an HSV-1 infection of 84.7%.
COc1cc(C(=O)O)ccc1NC(=O)[C@@H]1N[C@@H](CC(C)(C)C)[C@](C#N)(c2ccc(Cl)cc2F)[C@H]1c1cccc(Cl)c1F [Idasanutlin (RG-7388)] was tested, and the HSV-1 infection was 101%.
O=c1[nH]c2ccccc2n1CCN1CCN(c2cccc(C(F)(F)F)c2)CC1 [Flibanserin] showed an HSV-1 infection of 89.9%.
With CC(C)(Oc1ccc(Cl)cc1)C(=O)OCCOC(=O)c1cccnc1 [Etofibrate] the HSV-1 infection was 109%.
For NCCCC[C@H](NC(=O)[C@@H]1CCCN1C(=O)[C@@H]1CSSC[C@H](NC(=O)CNC(=O)CNC(=O)CN)C(=O)N[C@@H](Cc2ccc(O)cc2)C(=O)N[C@@H](Cc2ccccc2)C(=O)N[C@@H](CCC(N)=O)C(=O)N[C@@H](CC(N)=O)C(=O)N1)C(=O)NCC(N)=O [Terlipressin Acetate], the HSV-1 infection was 110%.
With CCOc1ccc(Cc2cc([C@@H]3O[C@H](SC)[C@@H](O)[C@H](O)[C@H]3O)ccc2Cl)cc1 [Sotagliflozin (LX4211)] the HSV-1 infection was 111%.
CCCCCCCCCC(=O)N[C@H]1[C@H](Oc2c3cc4cc2Oc2ccc(cc2Cl)[C@@H](O[C@@H]2O[C@H](CO)[C@@H](O)[C@H](O)[C@H]2NC(C)=O)[C@@H]2NC(=O)[C@H](NC(=O)[C@@H]4NC(=O)[C@H]4NC(=O)[C@@H](Cc5ccc(c(Cl)c5)O3)NC(=O)[C@H](N)c3ccc(O)c(c3)Oc3cc(O)cc4c3)c3ccc(O)c(c3)-c3c(OC4O[C@H](CO)[C@@H](O)[C@H](O)[C@@H]4O)cc(O)cc3[C@@H](C(=O)O)NC2=O)O[C@H](CO)[C@@H](O)[C@@H]1O (some centres not stated) [Teicoplanin] was tested, and the HSV-1 infection was 89%.
In the case of CN(C)Cc1ccc(S(=O)(=O)n2ccc(/C=C/C(=O)NO)c2)cc1 [Resminostat], the HSV-1 infection is reported as 64.2%.
C1=N/C2=N/c3ccc(OCCN4CCCC4)c(c3)COC/C=C/COCc3cccc(c3)C(=C1)N2 [Pacritinib (SB1518)] gave an HSV-1 infection of 22.2%.
In the case of COc1ccc(CN(C(=O)[C@@H](N)Cc2c(C)cc(C(N)=O)cc2C)[C@@H](C)c2ncc(-c3ccccc3)[nH]2)cc1C(=O)O [Eluxadoline], the HSV-1 infection is reported as 97.4%.
O=C(NC[C@H]1CN(c2ccc(N3CCOCC3=O)cc2)C(=O)O1)c1ccc(Cl)s1 [Rivaroxaban] showed an HSV-1 infection of 110%.
N.N.O=C([O-])C[O-].[Pt+2] [Nedaplatin] showed an HSV-1 infection of 87%.
N#C[C@@H]1CCCN1C(=O)CNC12CC3CC(CC(O)(C3)C1)C2 [Vildagliptin (LAF-237)] was tested, and the HSV-1 infection was 103%.
Work on O[C@@H](COc1cccc2ncccc12)CN1CCN(C2c3ccccc3[C@@H]3[C@H](c4ccccc42)C3(F)F)CC1 (some centres not stated) yielded an HSV-1 infection of 75.2%.
In the case of CC[C@@H]1C(=O)N(C)c2cnc(Nc3ccc(C(=O)N[C@H]4CC[C@H](N5CCN(CC6CC6)CC5)CC4)cc3OC)nc2N1C(C)C [Volasertib (BI 6727)], the HSV-1 infection is reported as 29.3%.
Compound CO[C@@]1(NC(=O)CSC[C@@H](N)C(=O)O)C(=O)N2C(C(=O)O)=C(CSc3nnnn3C)CS[C@@H]21 [Cefminox Sodium] has an HSV-1 infection of 110%.
In the case of Cc1cc(C)c2c(c1)[C@@H](N(Cc1cc(C(F)(F)F)cc(C(F)(F)F)c1)c1nnn(C)n1)CCCN2C[C@H]1CC[C@H](C(=O)O)CC1, the HSV-1 infection is reported as 88.1%.
With C#CCN[C@@H]1CCc2ccccc21 [Rasagiline Mesylate] the HSV-1 infection was 98.1%.
Work on C[C@H]1CN(C[C@H](Cc2ccccc2)C(=O)NCC(=O)O)CC[C@@]1(C)c1cccc(O)c1 [Alvimopan dihydrate] yielded an HSV-1 infection of 104%.
Compound CN1CCN(CCOc2cc(OC3CCOCC3)c3c(Nc4c(Cl)ccc5c4OCO5)ncnc3c2)CC1 [Saracatinib (AZD0530)] has an HSV-1 infection of 38.7%.
